Where “and” joins values, the source holds several entries; their conditions need not be identical. Identical values can stand only once. Out of some 5,500 compounds screened, about 2,000 (36%) were called active. Not shown: some 18% with an inconclusive outcome. Cut-off read from the data, not from the text of the source: active = normalized growth mostly below about 0.91 (no sharp cut-off); inconclusive = no clear call, values can overlap the other calls; inactive = mostly above about 0.92. Some of the results follow.
Test: chemical genetic growth profiling, strain panel (AID 1159580);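 note: tested at 20 µM; growth read once vehicle control cultures reached saturation at 30 °C; 1 = growth at the plate median or of vehicle wells; lower values mean less growth of the strain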
Settings: S. cerevisiae deletion strains, growth OD

Measured: normalized growth

CCOC(=O)CCC(=O)O[C@H]1[C@H](O[C@@H]2[C@@H](C)[C@H](O[C@H]3C[C@@](C)(OC)[C@@H](O)[C@H](C)O3)[C@@H](C)C(=O)O[C@H](CC)[C@@](C)(O)[C@H](O)[C@@H](C)C(=O)[C@H](C)C[C@@]2(C)O)O[C@H](C)C[C@@H]1N(C)C
inactive: locus YAL021C, strain ccr4, stronger effect = lower value 1.01 | locus YAL026C, strain drs2, stronger effect = lower value 1.02 | locus YAL030W, strain snc1, stronger effect = lower value 0.99 | locus YBL061C, strain skt5, stronger effect = lower value 0.994 | locus YBR009C, strain hhf1, stronger effect = lower value 0.993 | locus YBR021W, strain FUR4, stronger effect = lower value 0.997 | locus YBR023C, strain chs3, stronger effect = lower value 0.999 | locus YBR171W, strain sec66, stronger effect = lower value 1.01 | locus YBR229C, strain ROT2, stronger effect = lower value 0.949 | locus YBR231C, strain swc5, stronger effect = lower value 0.971 | locus YBR279W, strain paf1, stronger effect = lower value 1.01 | locus YCL011C, strain gbp2, stronger effect = lower value 1.01 | locus YCL016C, strain dcc1, stronger effect = lower value 0.992 | locus YCL029C, strain bik1, stronger effect = lower value 0.99 | locus YCL069W, strain vba3, stronger effect = lower value 1 | locus YCR088W, strain abp1, stronger effect = lower value 1.01 | locus YDL005C, strain med2, stronger effect = lower value 0.994 | locus YDL035C, strain GPR1, stronger effect = lower value 0.945 | locus YDL040C, strain nat1, stronger effect = lower value 0.995 | locus YDL074C, strain BRE1, stronger effect = lower value 0.962 | locus YDL101C, strain DUN1, stronger effect = lower value 0.977 | locus YDL134C, strain PPH21, stronger effect = lower value 0.963 | locus YDL185W, strain tfp1, stronger effect = lower value 0.971 | locus YDL192W, strain arf1, stronger effect = lower value 0.985 | locus YDR001C, strain nth1, stronger effect = lower value 1.01 | locus YDR069C, strain doa4, stronger effect = lower value 0.983 | locus YDR101C, strain arx1, stronger effect = lower value 0.953 | locus YDR137W, strain rgp1, stronger effect = lower value 1.01 | locus YDR150W, strain NUM1, stronger effect = lower value 0.988 | locus YDR159W, strain sac3, stronger effect = lower value 0.979 | locus YDR162C, strain NBP2, stronger effect = lower value 0.955 | locus YDR195W, strain ref2 0.956 | locus YDR297W, strain sur2, stronger effect = lower value 1 | locus YDR318W, strain mcm21, stronger effect = lower value 0.996 | locus YDR334W, strain swr1, stronger effect = lower value 1 | locus YDR335W, strain msn5, stronger effect = lower value 0.993 | locus YDR388W, stronger effect = lower value 0.984 | locus YDR392W, strain spt3, stronger effect = lower value 1.03 | locus YDR502C, strain sam2, stronger effect = lower value 0.991 | locus YEL003W, strain gim4, stronger effect = lower value 1.01 | locus YEL037C, strain rad23, stronger effect = lower value 1.01 | locus YEL061C, strain CIN8 (second series), stronger effect = lower value 1.02 | locus YEL061C, strain CIN8, stronger effect = lower value 0.989 | locus YER015W, strain faa2, stronger effect = lower value 0.986 | locus YER016W, strain bim1, stronger effect = lower value 1.01 | locus YER110C, stronger effect = lower value 0.99 | locus YER111C, strain swi4, stronger effect = lower value 0.996 | locus YER155C, strain BEM2 (second series), stronger effect = lower value 0.985 | locus YER155C, strain BEM2, stronger effect = lower value 0.999 | locus YER167W, strain BCK2, stronger effect = lower value 0.999 | locus YFR010W, strain ubp6, stronger effect = lower value 1.03 | locus YGL078C, strain dbp3, stronger effect = lower value 0.994 | locus YGL086W, strain mad1, stronger effect = lower value 0.972 | locus YGL167C, strain pmr1, stronger effect = lower value 1 | locus YGL173C, strain kem1, stronger effect = lower value 1 | locus YGL227W, strain vid30, stronger effect = lower value 1.01 | locus YGL240W, strain doc1, stronger effect = lower value 0.975 | locus YGL248W, strain PDE1, stronger effect = lower value 0.986 | locus YGL253W, strain hxk2, stronger effect = lower value 1.01 | locus YGR135W, strain pre9, stronger effect = lower value 1.05 | locus YGR252W, strain gcn5, stronger effect = lower value 1.07 | locus YHR013C, strain ard1, stronger effect = lower value 0.997 | locus YHR027C, strain rpn1, stronger effect = lower value 1.02 | locus YHR030C, strain SLT2, stronger effect = lower value 0.995 and 1.03 | locus YHR079C, strain IRE1 (second series), stronger effect = lower value 0.962 | locus YHR079C, strain IRE1, stronger effect = lower value 1.04 | locus YHR094C, strain hxt1, stronger effect = lower value 0.985 | locus YHR129C, strain ARP1, stronger effect = lower value 0.986 | locus YHR142W, strain chs7, stronger effect = lower value 1.03 | locus YHR200W, strain rpn10, stronger effect = lower value 0.98 | locus YIL066C, strain RNR3, stronger effect = lower value 0.974 | locus YIL073C, strain SPO22, stronger effect = lower value 1 | locus YIL125W, strain kgd1, stronger effect = lower value 0.985 | locus YIR030C, strain dcg1, stronger effect = lower value 0.997 | locus YJL092W, strain hpr5, stronger effect = lower value 1.01 | locus YJL095W, strain BCK1 (second series), stronger effect = lower value 0.99 | locus YJL095W, strain BCK1, stronger effect = lower value 0.99 and 1.02 | locus YJL115W, strain asf1, stronger effect = lower value 1 | locus YJL129C, strain trk1, stronger effect = lower value 1 | locus YJL134W, strain LCB3, stronger effect = lower value 0.993 | locus YJL154C, strain vps35, stronger effect = lower value 1.01 | locus YJL164C, strain tpk1, stronger effect = lower value 0.999 | locus YJL166W, strain qcr8, stronger effect = lower value 0.993 | locus YJL168C, strain set2, stronger effect = lower value 0.985 | locus YJL187C, strain SWE1 (second series), stronger effect = lower value 0.991 | locus YJR043C, strain POL32, stronger effect = lower value 0.963 | locus YJR066W, strain TOR1, stronger effect = lower value 0.89 | locus YJR075W, strain HOC1, stronger effect = lower value 0.983 | locus YKL009W, strain mrt4, stronger effect = lower value 0.971 | locus YKL068W, stronger effect = lower value 0.987 | locus YKL085W, strain MDH1 (second series), stronger effect = lower value 0.995 | locus YKL085W, strain MDH1, stronger effect = lower value 0.995 | locus YKL160W, strain elf1, stronger effect = lower value 1 | locus YKR001C, strain vps1, stronger effect = lower value 0.981 | locus YKR026C, strain gcn3, stronger effect = lower value 1.01 | locus YKR091W, strain srl3, stronger effect = lower value 1 | locus YLL001W, strain dnm1, stronger effect = lower value 1 | locus YLL026W, stronger effect = lower value 0.991 | locus YLL041C, strain sdh2, stronger effect = lower value 1 | locus YLR027C, strain aat2, stronger effect = lower value 0.986 | locus YLR039C, strain RIC1, stronger effect = lower value 0.932 | locus YLR058C, strain SHM2, stronger effect = lower value 0.975 | locus YLR102C, strain apc9, stronger effect = lower value 0.986 | locus YLR113W, strain HOG1, stronger effect = lower value 1.11 | locus YLR221C, strain rsa3, stronger effect = lower value 1 | locus YLR258W, strain gsy2, stronger effect = lower value 0.983 | locus YLR262C, strain YPT6 (second series), stronger effect = lower value 1.04 | locus YLR262C, strain YPT6, stronger effect = lower value 0.885 | locus YLR268W, strain sec22, stronger effect = lower value 0.97 | locus YLR320W, strain mms22, stronger effect = lower value 0.996 | locus YLR330W, strain CHS5, stronger effect = lower value 0.985 | locus YLR342W, strain FKS1 (second series), stronger effect = lower value 0.985 | locus YLR342W, strain FKS1, stronger effect = lower value 0.985 | locus YLR357W, strain rsc2, stronger effect = lower value 0.982 | locus YLR370C, strain arc18, stronger effect = lower value 1.02 | locus YLR371W, strain rom2, stronger effect = lower value 0.992 | locus YLR384C, strain iki3, stronger effect = lower value 0.981 | locus YLR418C, strain cdc73, stronger effect = lower value 1.01 | locus YML016C, strain PPZ1, stronger effect = lower value 0.987 | locus YML032C, strain rad52, stronger effect = lower value 0.982 | locus YML120C, strain ndi1, stronger effect = lower value 0.995 | locus YML124C, strain tub3, stronger effect = lower value 0.988 | locus YMR058W, strain fet3, stronger effect = lower value 1.01 | locus YMR078C, strain ctf18, stronger effect = lower value 0.983 | locus YMR125W, strain sto1, stronger effect = lower value 1.01 | locus YMR129W, stronger effect = lower value 0.993 | locus YMR205C, strain PFK2, stronger effect = lower value 0.99 | locus YMR223W, strain ubp8, stronger effect = lower value 1.03 | locus YMR231W, strain pep5, stronger effect = lower value 0.998 | locus YMR263W, strain SAP30, stronger effect = lower value 0.984 | locus YMR307W, strain GAS1, stronger effect = lower value 0.97 | locus YNL067W, strain RPL9B, stronger effect = lower value 0.992 | locus YNL071W, strain lat1, stronger effect = lower value 0.996 | locus YNL153C, strain GIM3, stronger effect = lower value 0.983 | locus YNL183C, strain NPR1, stronger effect = lower value 0.981 | locus YNL209W, strain ssb2, stronger effect = lower value 0.991 | locus YNL233W, strain BNI4, stronger effect = lower value 0.988 | locus YNL248C, strain rpa49, stronger effect = lower value 1.04 | locus YNL250W, strain rad50, stronger effect = lower value 0.99 | locus YNL271C, strain bni1, stronger effect = lower value 0.997 | locus YNL298W, strain CLA4, stronger effect = lower value 0.99 | locus YNL307C, strain MCK1, stronger effect = lower value 0.989 | locus YNL322C, strain KRE1 (second series), stronger effect = lower value 0.988 | locus YNL322C, strain KRE1, stronger effect = lower value 0.995 | locus YNR049C, strain mso1, stronger effect = lower value 0.988 | locus YNR052C, strain pop2, stronger effect = lower value 1 | locus YOL012C, strain htz1 0.719 | locus YOL147C, strain pex11, stronger effect = lower value 0.995 | locus YOR001W, strain rrp6, stronger effect = lower value 1 | locus YOR061W, strain CKA2, stronger effect = lower value 0.966 | locus YOR069W, strain VPS5, stronger effect = lower value 0.991 | locus YOR070C, strain gyp1, stronger effect = lower value 0.991 | locus YOR080W, strain dia2, stronger effect = lower value 0.978 | locus YOR083W, strain WHI5, stronger effect = lower value 1.02 | locus YOR106W, strain vam3, stronger effect = lower value 0.989 | locus YOR136W, strain idh2, stronger effect = lower value 0.982 | locus YOR144C, strain elg1, stronger effect = lower value 0.987 | locus YOR184W, strain ser1, stronger effect = lower value 0.98 | locus YOR231W, strain MKK1, stronger effect = lower value 1.07 | locus YOR265W, strain rbl2, stronger effect = lower value 0.984 | locus YOR270C, strain vph1, stronger effect = lower value 1.03 | locus YOR290C, strain snf2, stronger effect = lower value 1.03 | locus YOR316C, strain cot1, stronger effect = lower value 0.975 | locus YPL051W, strain arl3, stronger effect = lower value 0.988 | locus YPL078C, strain atp4, stronger effect = lower value 0.991 | locus YPL106C, strain sse1, stronger effect = lower value 0.986 | locus YPL240C, strain hsp82, stronger effect = lower value 1.01 | locus YPL241C, strain CIN2, stronger effect = lower value 0.979 | locus YPL256C, strain CLN2, stronger effect = lower value 1.05 | locus YPR119W, strain clb2, stronger effect = lower value 0.988 | locus YPR141C, strain kar3, stronger effect = lower value 0.987 | locus YPR163C, strain tif3, stronger effect = lower value 0.989 | locus YPR167C, strain met16, stronger effect = lower value 0.991 | strain wtn01, stronger effect = lower value 0.99
